The values below come from PubChem BioAssay (NCATS).

The test system of one experiment is CRL-7250. Put plainly: Cytotoxic Profiling of Annotated Libraries Using Quantitative High-Throughput Screening (AID 1296008). Further: potency means the concentration at half of the fitted maximal effect. On max response: on the % scale 0 is the no-effect control and ±100 the full control effect. Particulars: Five cell lines viability, CellTiter-Glo ATP luminescence, 48-72 h; max response: hits give low values. The gist of the method: (§1)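 Compounds were pin-transferred onto cells and incubated 48 or 72 hr at 37 degree Celsius, 95% humidity. CellTiter-Glo was added, plates sat 10 min at room temperature, then ATP-coupled luminescence was imaged as the viability read-out.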

The test system of the next experiment is HEK293. The description is as above. Particulars: Five cell lines viability, CellTiter-Glo ATP luminescence, 48-72 h; max response: hits give low values. The gist of the method: as §1
Experiment [1] deals with HaCat. The experiment is described as above. Conditions: Five cell lines viability, CellTiter-Glo ATP luminescence, 48-72 h; max response: hits give low values. The gist of the method:
as §1
In general terms: ATP-based viability assays read luminescence as a measure of living cells.

For a further experiment, the system named is KB-3-1. The description is as above. Conditions: Five cell lines viability, CellTiter-Glo ATP luminescence, 48-72 h; max response: hits give low values. Summed up: as §1
For another experiment, the system named is NIH3T3. The description is as above. Conditions: Five cell lines viability, CellTiter-Glo ATP luminescence, 48-72 h; max response: hits give low values. The gist of the method:
as §1

Experiment [2] concerns HACAT. Put plainly: qHTS assay to identify novel small-molecules to repurpose for Merkel cell carcinoma treatment (AID 1296009). Particulars: MCC and control cell lines, CellTiter-Glo viability, 72 h; at 44.8 µM (top of the series) unless noted. Summed up:
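Viability readout: ATP luminescence (CellTiter-Glo) after 72 hr drug exposure at 37 degree celsius. Dose-response format was 8 points for NPC and 11 points for MIPE; data normalized to in-plate controls.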

For another experiment, the system named is TAB109. Put plainly: qHTS profiling for inhibitors of Plasmodium falciparum proliferation (AID 504749).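 Further: 0% = DMSO vehicle and full inhibition = artemisinin control.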 Particulars: P. falciparum in erythrocytes, SYBR Green DNA, 72 h; series mostly up to 28.7 µM. Summed up:
(§2)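 Quantitative HTS: compounds pinned into medium, infected erythrocytes added (0.3% parasitemia, 2.5% hematocrit), 72 h culture at 37 C under 5% CO2. Saponin/Triton lysis with SYBR Green I, overnight RT, then fluorescence read.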
A general note: Quantitative high-throughput screening tests each substance at several concentrations.

Another experiment relates to TAB113. The description is as above. Conditions: P. falciparum in erythrocytes, SYBR Green DNA, 72 h; series mostly up to 28.7 µM. The gist of the method:
as §2

The next experiment concerns TAB165. The description is as above. Conditions: P. falciparum in erythrocytes, SYBR Green DNA, 72 h; series mostly up to 28.7 µM. Summed up: as §2
In another experiment the test system is W2. The description is as above. Conditions: P. falciparum in erythrocytes, SYBR Green DNA, 72 h; series mostly up to 28.7 µM. Summed up: as §2

SMILES strings stand for the structures. Where “and” joins values, the source holds several entries; their conditions need not be identical. Identical values can stand only once. Results filed as inconclusive are left out. A structure can be active in one record and inactive in another. Unmarked numbers belong to inactive results. Calls of active or inactive are those of the source. The call rests on the fitted dose curve; in most records, active means well fitted inhibition curve with a large enough effect; inconclusive means small, poorly fitted or top-dose-only effect; inactive means flat fitted curve, though single readings scatter.
Further: nearly all actives have a fitted effect of over 60% in size.

On to `COc1cc2ncn(-c3cc(OCc4ccccc4S(C)(=O)=O)c(C#N)s3)c2cc1OC`, for which the max response in the experiment with CRL-7250 was 0.002%; in the experiment with HEK293, -13.3%; in the experiment with KB-3-1, -2.12%; in the experiment with NIH3T3, -0.819%. Also, the call in the experiment on HaCat [1] and in the experiment on HACAT [2] was inactive.
Regarding `COc1cc(Cl)cn2c(-c3cccc(NC4CNC4)n3)cnc12`, the max response in the experiment with CRL-7250 was -2.6%; with HEK293, -13.3%; with HaCat [1], -3.22%; in the experiment with KB-3-1, -0.178%; in the experiment on NIH3T3, 4.3%.
Consider `CNC(=O)[C@H](CC1=CN=C2C=CCC=C12)NC(=O)[C@@H](CC(=O)NO)CC(C)C`, for which the max response is -4.69% with CRL-7250; 4.44% in the experiment with HEK293; -12.2% in the experiment on HaCat [1]; 8.99% with KB-3-1; -0.494% in the experiment with NIH3T3.
For the compound `CCCCCCCCCCCCCCCC(=O)O[C@H]1[C@@H](O)[C@@H](O)[C@@H]([C@H](NC(=O)[C@@H]2C[C@@H](CCC)CN2C)[C@H](C)Cl)O[C@@H]1SC`, the outcome in the experiment on CRL-7250, in the experiment with HaCat [1], with KB-3-1, with NIH3T3 and with HACAT [2] was inactive. Moreover, in the experiment on HEK293, the max response was -29.9%.
Turning to `CN1CCC(COc2cnc(-c3cccc(Cn4nc(-c5cccc(C#N)c5)ccc4=O)c3)nc2)CC1`, the compound was called inactive with CRL-7250, with HEK293, in the experiment on HaCat [1] and in the experiment on HACAT [2]. The max response in the experiment on KB-3-1 was -7.63%; in the experiment on NIH3T3, -5.81%. Besides, the Potency in the experiment on NIH3T3 is 16.4 µM (active).
With `O=C(c1ccc(C(=O)N2CCC(N3CCCC3)CC2)c(Nc2ccccc2)c1)N1CCC(N2CCCC2)CC1`, the max response with CRL-7250 was -2.66% and 0.948%; with HEK293, -1.83% and -8.97%; with KB-3-1, -1.29% and -4.53%; in the experiment on NIH3T3 it was -1.45%. Also, the compound was called inactive in the experiment on HaCat [1], in the experiment on NIH3T3 and in the experiment on HACAT [2].
For `CCOC(=O)N1c2ccc(C(F)(F)F)cc2[C@@H](N(Cc2cc(C(F)(F)F)cc(C(F)(F)F)c2)C(=O)OC)C[C@H]1CC`, the Potency with CRL-7250 is 14.8 µM (active). The max response is -0.609% with HEK293, 3.49% in the experiment on HaCat [1] and 1.68% with KB-3-1. For the same compound, the call in the experiment on NIH3T3 was inactive.
In the case of `OC[C@H]1O[C@@H](Oc2ccc(O)cc2)[C@H](O)[C@@H](O)[C@H]1O`, the max response in the experiment on CRL-7250 is -2.9%; with HEK293 it was 3.31%. For the same compound, the compound was called inactive in the experiment with HaCat [1], in the experiment on KB-3-1, in the experiment on NIH3T3 and in the experiment on HACAT [2].
With `CN(CC=CC#CC(C)(C)C)Cc1cccc2ccccc12`, the max response is 1.65% with CRL-7250, 4.31% with KB-3-1 and -1.72% with NIH3T3. For the same compound, the outcome in the experiment with HEK293, with HaCat [1] and in the experiment on HACAT [2] was inactive.
For the compound `C[C@@H](O)[C@H]1C(=O)N2C(C(=O)OCOC(=O)C(C)(C)C)=C(SC3CN(C4=NCCS4)C3)[C@H](C)[C@H]12`, the max response in the experiment on CRL-7250 is 0.148%; in the experiment on KB-3-1, 8.8%. The result in the experiment with HEK293, with HaCat [1], in the experiment on NIH3T3 and with HACAT [2] was inactive.
For the compound `CCC[C@@H](NC(=O)[C@@H]1[C@H]2CCC[C@@H]2CN1C(=O)[C@@H](NC(=O)[C@@H](NC(=O)c1cnccn1)C1CCCCC1)C(C)(C)C)C(=O)C(=O)NC1CC1`, the call in the experiment with CRL-7250, in the experiment with HaCat [1], in the experiment with KB-3-1, in the experiment on NIH3T3 and in the experiment on HACAT [2] was inactive. Further, the max response with HEK293 is -0.244%.
In the case of `CN(C)CCN(Cc1ccc(Cl)cc1)c1ccccn1`, the max response in the experiment on CRL-7250 is 4.38%; in the experiment with HEK293 it was -16.3%; in the experiment on KB-3-1 it was -16.5% and 0.769%; with NIH3T3 it was -1.04%. Also, the call with HaCat [1] and with HACAT [2] was inactive.
Regarding `O=C1C(CCC(O)c2ccc(F)cc2)C(c2ccc(O)cc2)N1c1ccc(F)cc1` (stereo unspecified), the Potency result in the experiment on TAB109, in the experiment on TAB113, with TAB165 and in the experiment on W2 was “inactive” each time. Also, the max response in the experiment on CRL-7250 was -5.06%; in the experiment with HaCat [1] it was 3.02%; in the experiment with KB-3-1, -2.23%; with NIH3T3 it was 1.16%. In the experiment with HEK293, the compound was called inactive.
With `COC(=O)Nc1ccc(-c2nc(N3CCOCC3)c3cnn(C4CCN(C(=O)OC)CC4)c3n2)cc1`, the Potency with CRL-7250 was 0.332 µM (active); in the experiment with HEK293, 1.66 µM (active); in the experiment on KB-3-1, 1.48 µM (active); with NIH3T3 it was 4.18 µM (active).
In the case of `Cc1cc(OCCCS(C)(=O)=O)cc(C)c1-c1cccc(COc2ccc3c(c2)OC[C@H]3CC(=O)O)c1`, the max response was -33.3% with CRL-7250, -16.3% in the experiment on HaCat [1] and -18.7% in the experiment with NIH3T3. Besides, the Potency in the experiment with HEK293 is 20.9 µM (active).
Regarding `CC[C@H](CC#N)OC(=O)N[C@@H](C)c1cccc(NC(=O)Nc2ccc(-c3cnco3)c(OC)c2)c1`, the Potency in the experiment on CRL-7250 is 1.66 µM (active) and 1.03 µM (active); in the experiment on HEK293 it was 0.418 µM (active); with KB-3-1, 1.32 µM (active) and 1.64 µM (active); with NIH3T3, 1.18 µM (active) and 1.3 µM (active).
As to `O=C(CCCN1CCN(c2ccc(F)cc2)CC1)NC1c2ccccc2CSc2ccccc21` (stereo unspecified), the Potency in the experiment on CRL-7250 was 8.33 µM (active); in the experiment with HEK293, 3.72 µM (active). Besides, the max response was -5.32% in the experiment with HaCat [1] and -3.67% in the experiment with NIH3T3.
